Assay results taken from PubChem BioAssay.
Activity calls are given as the source filed them.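 Rule for the calls, unless noted: active = fluorescence slope after compound addition differing from the mean of all screened samples at 99.7% confidence, in either direction; inactive = the rest.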

Key:
[1] = inhibitors of TNFa-induced NFkB p65 translocation, primary screen, imaging, HUVEC, MLSMR starter and 10KST1 sets (AID 438;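 active = inhibition above 20% together with a positive visual image hit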;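 note: compound added about 3h40 before a 20 min TNFalpha stimulation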;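 for inhibition: signal is the nuclear over cytoplasmic p65 intensity ratio per well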); details: HUVEC TNFa-induced p65 nuclear translocation; cell count: measured here: nuclei count (cytotoxicity indicator), at 2.08 µM; inhibition: at 2 µM, stronger effect = higher value, 0% TNFa-plus-vehicle, 100% no-TNFa wells
[2] = inhibitors of mutant huntingtin aggregation, primary screen, imaging, exon1htt(103Q)mCFP cells, high-content imaging (AID 483;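 active = visual image review flags a hit and inhibition of aggregation exceeds 20%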;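 note: compound exposure lasted 3 days before fixation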;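 for nuclei count: percent of the per-plate median nuclei count of sample wells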); details: exon1htt(103Q)mCFP cell line, aggregate imaging, at 2 µM; inhibition of aggregation: stronger effect = higher value; nuclei count: measured here: cell count, toxicity
[3] = inhibitors of E-selectin induction by TNFa, primary screen, imaging, HUVEC, immunofluorescence, MLSMR starter and 10KST1 sets (AID 487;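 active = visually confirmed hit in the image check and inhibition above 20%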;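 for inhibition: signal is fraction of cell area covered by stained E-selectin grains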;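 for nuclei count: 100% = median nuclei count of all wells on the same plate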); details: HUVEC TNFalpha-induced E-selectin immunofluorescence imaging, at 2 µM; inhibition: stronger effect = higher value; nuclei count: measured here: cell number, toxicity
[4] = target: Voltage-gated potassium channel subunit beta-2 (Rattus norvegicus) (UniProt P62483); experiment: KvBeta enzyme negative modulators, primary screen, biochemical, NADPH fluorescence (AID 622;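 active = fluorescence slope higher than the sample average by over 3 SD, cut at about -0.22 in these data, passing the limit was not always enough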;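 note: slope of raw intensity against log time taken from 70 to 1610 s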); details: recombinant KvBeta, 4-cyanobenzaldehyde reduction, at 10 µM, stronger effect = higher value
Chain of Voltage-gated potassium channel subunit beta-2 (Rattus norvegicus) (P62483 whole entry, looked up): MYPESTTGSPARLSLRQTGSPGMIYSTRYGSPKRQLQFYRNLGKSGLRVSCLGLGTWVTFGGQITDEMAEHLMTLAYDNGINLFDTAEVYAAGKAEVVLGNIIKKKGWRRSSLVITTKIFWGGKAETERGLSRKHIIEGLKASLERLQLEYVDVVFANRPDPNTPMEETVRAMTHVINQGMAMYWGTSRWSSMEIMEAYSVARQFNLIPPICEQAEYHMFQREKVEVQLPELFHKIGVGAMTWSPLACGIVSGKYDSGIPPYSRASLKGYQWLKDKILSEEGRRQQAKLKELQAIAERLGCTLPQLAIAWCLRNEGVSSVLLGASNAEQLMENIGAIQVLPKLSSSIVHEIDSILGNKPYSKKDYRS

[5] = target: Voltage-gated potassium channel subunit beta-2 (Rattus norvegicus) (UniProt P62483); experiment: KvBeta positive modulators, primary screen, biochemical, NADPH fluorescence (AID 623;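 active = NADPH fluorescence slope more negative than the mean of all samples by about 3 SD, 99.7% confidence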;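 note: fluorescence intensity change per second fitted from 20 to 320 s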); details: Recombinant KvBeta, NADPH fluorescence decrease slope, 10 min; at 10 µM; stronger effect = lower value
[6] = target: Alpha-2C adrenergic receptor (Homo sapiens) (UniProt P18825); experiment: modulators of alpha2C/GIRK thallium flux, primary screen, cell-based, HEK293 alpha2C/GIRK1/2 (AID 624); details: thallium flux BTC fluorescence, at 10 µM, actives lie on both sides;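 note: slope of fluorescence ratio to pre-addition baseline per second over 15 to 24 s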
Chain of Alpha-2C adrenergic receptor (Homo sapiens) (P18825 whole entry, looked up): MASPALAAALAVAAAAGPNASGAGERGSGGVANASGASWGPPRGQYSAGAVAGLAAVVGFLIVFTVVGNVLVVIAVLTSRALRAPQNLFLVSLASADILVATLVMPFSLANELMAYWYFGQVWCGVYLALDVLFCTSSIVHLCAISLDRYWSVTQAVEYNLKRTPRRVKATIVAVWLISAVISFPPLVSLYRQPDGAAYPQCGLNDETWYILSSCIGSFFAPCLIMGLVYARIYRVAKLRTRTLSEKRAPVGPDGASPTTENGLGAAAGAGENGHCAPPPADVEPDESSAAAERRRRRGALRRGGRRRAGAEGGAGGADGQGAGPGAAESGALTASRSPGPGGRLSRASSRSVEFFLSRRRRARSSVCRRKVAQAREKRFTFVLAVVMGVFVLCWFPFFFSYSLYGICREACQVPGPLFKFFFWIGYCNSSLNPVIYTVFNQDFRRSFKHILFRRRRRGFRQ

[7] = inhibitors of Sendai virus-induced IRF3 signaling, primary screen, TLR/RLR signaling modifier project, cell-based, Sendai virus stimulus, luciferase, 10K MLSCN set (AID 602276;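 active = inhibition at or above 50% at 10 µM; inactive = inhibition below 50%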;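 note: firefly luciferase from ISG56 promoter only with Renilla not read in this screen; 0% = Sendai virus plus DMSO and 100% = medium plus DMSO without virus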); details: HEK293 RL24 IRF3 luciferase reporter, at 10 µM, stronger effect = higher value
[8] = inhibitors of poly I:C-induced TLR3 signaling, primary screen, cell-based, poly I:C stimulus, luciferase, 10K MLSCN set (AID 602277;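 active = inhibition of the reporter signal at or above 50%; inactive = inhibition below 50%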); details: HEK293-TLR3 RL24 IRF3 luciferase reporter, at 10 µM, stronger effect = higher value

Row | Structure (SMILES) | cell count [1] | inhibition [1] | inhibition of aggregation [2] | nuclei count [2] [%] | inhibition [3] | nuclei count [3] [%] | fluorescence slope [4] | NADPH fluorescence slope [5] | slope [6] | inhibition [7] | inhibition [8]
1 | COc1cccc(C(=O)N2CCCC(c3nc(-c4cccs4)no3)C2)c1 (centres undefined) | 446 | -25.5% (inactive) | 19.7% (inactive) | 74.5 | 22.9% (inactive) | 95.9 | -0.467 (inactive) | -3.3e-05 (inactive) | 0.00563 (inactive) | 24.8% (inactive) | -19.2% (inactive)
2 | CCCCn1nc(C(=O)N2CCc3ccccc32)c2ccccc2c1=O | 423 | -9% (inactive) | -20.9% (inactive) | 112 | 36.5% (inactive) | 41.8 | -0.473 (inactive) | 2e-05 (inactive) | 0.0045 (inactive) | -1.51% (inactive) | 20.2% (inactive)
3 | CC1(C)CC(=O)C(C=NCC2CCNCC2)=C(O)C1 | 249 | -2.1% (inactive) | 6.8% (inactive) | 74.8 | -10.9% (inactive) | 116 | -0.466 (inactive) | -4.9e-06 (inactive) | 0.00268 (inactive) | 3.67% (inactive) | 27.1% (inactive)
4 | FC(F)(F)c1cc(-c2ccco2)nc(N2CCOCC2)n1 | 645 | -8.5% (inactive) | -15% (inactive) | 89 | -83.2% (inactive) | 118 | -0.586 (inactive) | -1.4e-05 (inactive) | 0.00435 (inactive) | 16.2% (inactive) | 15.5% (inactive)
5 | CCn1c(SCC(=O)c2ccc(OC)cc2)nnc1C(C)NC(=O)c1ccc(OC)cc1 (centres undefined) | 449 | -1.8% (inactive) | 2.6% (inactive) | 96.2 | -41.9% (inactive) | 129 | -0.409 (inactive) | 2.1e-05 (inactive) | 0.00558 (inactive) | -3.91% (inactive) | 9.81% (inactive)
6 | CCCCCn1c(CCNC(=O)CCC)nc2ccccc21 | 635 | 3.4% (inactive) | -4.9% (inactive) | 55 | -30.5% (inactive) | 104 | -0.552 (inactive) | -4.5e-05 (inactive) | 0.00652 (inactive) | 10.2% (inactive) | 40.2% (inactive)
7 | COc1ccc(OC)c(C(=O)COC(=O)c2cc(C)oc2C)c1 | 747 | -9.6% (inactive) | 38.1% (inactive) | 103 | -2.3% (inactive) | 114 | -0.361 (inactive) | 2.4e-05 (inactive) | 0.00558 (inactive) | 6.43% (inactive) | -0.082% (inactive)
8 | CCC(=O)Nc1ccc(Cl)c(NC(=O)C(C)C)c1 | 410 | 0.3% (inactive) | -10.3% (inactive) | 105 | -111% (inactive) | 81.5 | -0.47 (inactive) | -3.3e-05 (inactive) | 0.00567 (inactive) | 5.28% (inactive) | 25.2% (inactive)
9 | Cc1cccc(NC(=O)Cn2c(=O)n(C)c3ccccc32)c1 | 350 | -3.7% (inactive) | 2.6% (inactive) | 107 | -17.7% (inactive) | 107 | -0.417 (inactive) | 9.1e-06 (inactive) | 0.011 (inactive) | 9.53% (inactive) | 9.37% (inactive)
10 | CCn1c(=S)ccc2ccc(OC)cc21 | 296 | 5.3% (inactive) | -4.2% (inactive) | 77.6 | -13.4% (inactive) | 120 | -0.599 (inactive) | -9.6e-06 (inactive) | 0.0055 (inactive) | -6.3% (inactive) | 29% (inactive)
11 | O=C(NCc1cccnc1)C1c2ccccc2C(=O)N1Cc1ccco1 (centres undefined) | 408 | 4.7% (inactive) | 7% (inactive) | 115 | 50.4% (inactive) | 113 | -0.595 (inactive) | -1.9e-05 (inactive) | 0.00603 (inactive) | 5.3% (inactive) | 11% (inactive)
12 | CCOC(=O)C(NC(=O)OC(C)C)(Nc1nccs1)C(F)(F)F (centres undefined) | 636 | 10.6% (inactive) | -13.3% (inactive) | 98.7 | 22.7% (inactive) | 108 | -0.608 (inactive) | -5.2e-07 (inactive) | 0.00583 (inactive) | 8.51% (inactive) | 27.8% (inactive)
13 | Cn1c(C(=O)NCC2CCCO2)cc2c(=O)n(C)c3ccccc3c21 (centres undefined) | 658 | -5.5% (inactive) | -1.8% (inactive) | 115 | -71.5% (inactive) | 107 | -0.583 (inactive) | -3.1e-05 (inactive) | 0.00806 (inactive) | 7.53% (inactive) | 19% (inactive)
14 | COc1ccc(OC)c(S(=O)(=O)N2CCN(c3c(C)cccc3C)CC2)c1 | 622 | 1.1% (inactive) | 30.2% (inactive) | 111 | -9.3% (inactive) | 102 | -0.541 (inactive) | -4.7e-05 (inactive) | 0.00796 (inactive) | 9.96% (inactive) | 30.5% (inactive)
15 | CCOC(=O)N1CCN(S(=O)(=O)c2ccc(F)c(C(=O)Nc3cc(C)cc(C)c3)c2)CC1 | 578 | -19.7% (inactive) | 16.1% (inactive) | 62.7 | -87% (inactive) | 111 | -0.393 (inactive) | -1.2e-05 (inactive) | 0.00302 (inactive) | 1.83% (inactive) | 14.3% (inactive)
16 | CN(C)c1cc(NC(=O)CN2CCOCC2)c2ccccc2n1 | 863 | 1.2% (inactive) | 6.6% (inactive) | 101 | -75% (inactive) | 131 | -0.549 (inactive) | -3.5e-05 (inactive) | 0.00612 (inactive) | 9.32% (inactive) | 46.3% (inactive)
17 | CCOc1ccc(NC(=O)CSc2nccn2C)cc1 | 309 | 15.3% (inactive) | 3.1% (inactive) | 106 | -28.1% (inactive) | 114 | -0.28 (inactive) | 1e-05 (inactive) | 0.00367 (inactive) | -18.3% (inactive) | -80.7% (inactive)
18 | O=C(Nc1ccc(NC(=O)c2ccco2)nc1)c1cccnc1 | 505 | 19.2% (inactive) | -0.5% (inactive) | 93.2 | 1% (inactive) | 89.3 | -0.472 (inactive) | -2.2e-05 (inactive) | 0.00492 (inactive) | -21.2% (inactive) | -50% (inactive)
19 | c1ccc2c(c1)nc(NCCN1CCOCC1)c1nncn12 | 508 | 3.2% (inactive) | 25.2% (inactive) | 85.4 | -51.1% (inactive) | 99.2 | -0.587 (inactive) | -4e-05 (inactive) | 0.00643 (inactive) | 12.4% (inactive) | 37.9% (inactive)
